From the antibiotic and cytotoxicity screens of Wong et al. (2023)
Screen size: about 39,000 compounds; about 3,300 (8.5%) were called active. Many of the other results were omitted from the sample, so actives are more common in it than they were.

These molecules were tested on HepG2 (assay: cytotoxicity call (relative viability < 0.9)). Conditions: 10 µM.

SMILES	cytotoxicity call
C[C@H](CO)N1C[C@H](C)[C@@H](CN(C)Cc2ccc(Cl)c(Cl)c2)Oc2ccc(NC(=O)Nc3cccc4ccccc34)cc2CC1=O	inactive
CO[C@H]1CN(C)C(=O)c2cc(NC(=O)Nc3cccc(F)c3)ccc2OC[C@H](C)N(C(=O)Nc2c(C)noc2C)C[C@H]1C	inactive
Cn1cnc([N+](=O)[O-])c1Sc1[nH]cnc2ncnc1-2	active
C[C@@H]1CN([C@@H](C)CO)C(=O)c2cc(NC(=O)Nc3cccc4ccccc34)ccc2O[C@@H]1CN(C)Cc1ccc(-c2ccccc2)cc1	inactive
CO[C@@H]1CN(C)C(=O)c2cc(NS(=O)(=O)CC(F)(F)F)ccc2OC[C@H](C)N(C(=O)c2ccc3c(c2)OCO3)C[C@@H]1C	inactive
O=C1CC[C@@H](C(=O)N2CSC[C@H]2C(=O)O)N1	inactive
CN(C)C(=O)C[C@H]1CC[C@@H]2[C@H](COc3ccc(NS(=O)(=O)c4cccc(F)c4)cc3C(=O)N2C)O1	inactive
C[C@@H]1CN([C@@H](C)CO)C(=O)c2c(c3ccccc3n2C)-c2ccccc2CO[C@@H]1CN(C)S(=O)(=O)c1ccc(Cl)cc1	inactive
COc1ccc(CN(C)C[C@@H]2OCCCC[C@H](C)Oc3ccc(NC(=O)Nc4cccc5ccccc45)cc3C(=O)N([C@@H](C)CO)C[C@H]2C)cc1	active
Cc1noc(C)c1NC(=O)N(C)C[C@H]1OCCCC[C@@H](C)Oc2ccc(NC(=O)CCC(F)(F)F)cc2C(=O)N([C@H](C)CO)C[C@@H]1C	inactive
CC(C)NC(=O)N(C)C[C@H]1OCCCC[C@H](C)Oc2ccc(NC(=O)Nc3ccc(C(F)(F)F)cc3)cc2C(=O)N([C@H](C)CO)C[C@@H]1C	inactive
C[C@@H]1CN([C@@H](C)CO)C(=O)c2cc(-c3cncnc3)cnc2O[C@H]1CN(C)C(=O)Nc1ccc2c(c1)OCO2	inactive
CC(=O)O[C@H]1[C@H](O)[C@H](O)[C@H](O[C@@H]2[C@@H](Oc3cc(O)c4c(=O)cc(-c5ccc(O)c(O)c5)oc4c3)O[C@@H](C(=O)O)[C@H](O)[C@@H]2O)O[C@@H]1C	inactive
C[C@@H]1CN([C@H](C)CO)C(=O)Cc2cc(NC(=O)Nc3ccc(C(F)(F)F)cc3)ccc2O[C@@H]1CN(C)S(=O)(=O)c1ccc(Cl)cc1	active
CC(C)CC#Cc1cnc2c(c1)C(=O)N([C@@H](C)CO)C[C@@H](C)[C@@H](CN(C)S(=O)(=O)c1cccs1)O2	inactive
C[C@@H]1CCCCO[C@H](CN(C)C(=O)Nc2ccc(C(F)(F)F)cc2)[C@H](C)CN([C@H](C)CO)C(=O)c2cc(NC(=O)CCC(F)(F)F)ccc2O1	inactive
CCS(=O)(=O)Nc1ccc2c(c1)C(=O)N(C)C[C@@H](OC)[C@H](C)CN(Cc1cccnc1)[C@H](C)CO2	inactive
C[C@H](CO)N1C[C@H](C)[C@@H](CN(C)C(=O)Nc2cccc(F)c2)OCc2ccccc2-c2ccccc2C1=O	inactive
COc1cc2c(NC3CCN(C)CC3)nc(N3CCCN(C)CC3)nc2cc1OCCOCCN(C)C	inactive
COc1cccc(S(=O)(=O)N2C[C@H](O)COC[C@H]3O[C@H](CC(=O)NCCCN4CCOCC4)CC[C@@H]32)c1	inactive

SMILES	cytotoxicity call
O=C(C[C@@H]1C[C@@H]2c3cc(NC(=O)Nc4ccccc4F)ccc3O[C@@H]2[C@@H](CO)O1)NCc1ccc(Oc2ccccc2)cc1	active
C[C@@H]1CN([C@@H](C)CO)S(=O)(=O)c2ccc(C#CCN(C)C)cc2O[C@H]1CN(C)S(=O)(=O)c1cccc(F)c1	inactive
Cc1ccc(S(=O)(=O)Nc2ccc3c(c2)C(=O)N([C@@H](C)CO)C[C@H](C)[C@@H](CN(C)S(C)(=O)=O)OCCCC[C@@H](C)O3)cc1	inactive
Cc1noc(C)c1NC(=O)Nc1cccc2c1O[C@@H](CN(C)S(=O)(=O)c1cn(C)cn1)[C@@H](C)CN([C@@H](C)CO)C2=O	inactive
CNCc1ccncc1	inactive
Cc1noc(C)c1NC(=O)N(C)C[C@H]1OCCCC[C@@H](C)Oc2ccc(NS(=O)(=O)c3cccs3)cc2C(=O)N([C@@H](C)CO)C[C@@H]1C	inactive
C[C@@H]1CN([C@@H](C)CO)C(=O)c2cc(C#CC3(O)CCCC3)cnc2O[C@H]1CN(C)C(=O)Cc1ccncc1	inactive
C[C@@H]1CCCCO[C@H](CN(C)C(=O)C2CCCCC2)[C@H](C)CN([C@H](C)CO)C(=O)c2cc(NS(=O)(=O)c3cccs3)ccc2O1	inactive
C[C@H](CO)N1C[C@H](C)[C@@H](CN(C)C(=O)C2CCOCC2)Oc2ncc(C#Cc3cccc(F)c3)cc2C1=O	inactive
O=c1cc(Cl)[nH]c(=O)[nH]1	inactive
CC(C)NC(=O)Nc1ccc2c(c1)C(=O)N([C@@H](C)CO)C[C@@H](C)[C@@H](CN(C)C(=O)Nc1ccc(C(F)(F)F)cc1)OCCCC[C@H](C)O2	inactive
C[C@H](CO)N1C[C@H](C)[C@H](CN(C)Cc2ccc(Cl)c(Cl)c2)Oc2ccc(NS(=O)(=O)c3ccc(F)cc3)cc2C1=O	inactive
CC(=O)OCC1=C(C(=O)O)N2C(=O)[C@@H](NC(=O)CSc3ccncc3)[C@H]2SC1	inactive
Cc1ccc(S(=O)(=O)N(C)C[C@H]2OCCCC[C@@H](C)Oc3ccc(NC(=O)Nc4ccc(C(F)(F)F)cc4)cc3C(=O)N([C@@H](C)CO)C[C@H]2C)cc1	inactive
COc1ccc2c3c([nH]c2c1)[C@@H](CO)N(C[C@]13CN(CC2CCOCC2)C1)C(=O)Nc1c(noc1C)C	inactive
CC(=O)n1cc([C@H]2C=C(C(=O)N3CCN(C)CC3)O[C@@H](OCc3ccc(CO)cc3)C2)c2ccccc21	inactive
Cc1ccc(S(=O)(=O)Nc2ccc3c(c2)C(=O)N([C@@H](C)CO)C[C@H](C)[C@@H](CN(C)C(=O)C2CCCCC2)OCCCC[C@@H](C)O3)cc1	active
C[C@H](CO)N1C[C@H](C)[C@@H](CN(C)C(=O)Nc2ccc(N3CCCCC3)cc2)OCc2cnnn2CCCC1=O	inactive
C[C@@H]1CN([C@@H](C)CO)C(=O)Cc2cc(NC(=O)C3CC3)ccc2O[C@@H]1CN(C)C(=O)Nc1ccccc1	inactive
COc1ccc(S(=O)(=O)N(C)C[C@@H]2Oc3c(NS(=O)(=O)c4ccccc4)cccc3C(=O)N([C@H](C)CO)C[C@H]2C)cc1	inactive

SMILES	cytotoxicity call
O=C(C[C@@H]1CC[C@H]2[C@@H](COC[C@H](O)CN2C(=O)c2ccc3c(c2)OCO3)O1)NCCN1CCCCC1	inactive
C[C@@H]1CN([C@H](C)CO)C(=O)c2cc(NS(=O)(=O)c3ccc(F)cc3)ccc2O[C@@H]1CN(C)Cc1ccncc1	inactive
C[C@H]1CN([C@@H](C)CO)C(=O)c2cc(NC(=O)Cn3cnnn3)ccc2O[C@@H]1CN(C)S(C)(=O)=O	inactive
C=CCOC(=O)[C@H]1[C@@H]2C(=O)O[C@@H](c3ccccc3)[C@@H](c3ccccc3)N2[C@@H](c2ccc(OCCOC(=O)[C@@H]3C[C@@H]4C(=O)N[C@@H](CC(C)C)C(=O)N4[C@@H]3c3cccc(OCCO)c3)cc2)[C@]12C(=O)Nc1ccc(I)cc12	inactive
Cc1ccc(S(=O)(=O)Nc2ccc3c(c2)C(=O)N([C@@H](C)CO)C[C@@H](C)[C@H](CN(C)S(=O)(=O)c2ccc(F)cc2)O3)cc1	inactive
COc1ccc(COCC23Oc4ccccc4[C@H]([C@H]2CO)n2c(c4ccccc4c(-c4ccccc4)c2=O)N3C)cc1	active
C[C@@H]1CCCCO[C@H](CN(C)C(=O)Nc2ccccc2)[C@@H](C)CN([C@H](C)CO)C(=O)c2cc(NS(=O)(=O)c3ccc(Cl)cc3)ccc2O1	inactive
O=C(C[C@@H]1C=C[C@@H](NC(=O)CN2CCOCC2)[C@H](CO)O1)NCCc1ccccc1	inactive
C[C@@H]1CN([C@H](C)CO)C(=O)c2cc(NS(=O)(=O)c3cccs3)ccc2O[C@@H](C)CCCCO[C@@H]1CN(C)Cc1ccc(C(F)(F)F)cc1	inactive
C[C@@H]1CCCCO[C@@H](CN(C)CC2CC2)[C@@H](C)CN([C@H](C)CO)C(=O)c2cc(NC(=O)Nc3ccc(C(F)(F)F)cc3)ccc2O1	active
C[C@H]1CN([C@@H](C)CO)C(=O)Cc2cc(NC(=O)CCCCCC(=O)Nc3ccccc3N)ccc2O[C@H]1CN(C)Cc1ccccc1	inactive
CC(C)(C)NC(=O)[C@@H]1C[C@@H]2CCCC[C@@H]2CN1C[C@@H](O)[C@H](Cc1ccccc1)NC(=O)[C@H](CC(N)=O)NC(=O)c1ccc2ccccc2n1	inactive
O=C(C[C@H]1CC[C@@H]2[C@H](COC[C@@H](O)CN2S(=O)(=O)c2ccccc2F)O1)NCc1ccccc1Cl	inactive
C[C@@H]1CCCCO[C@H](CN(C)S(=O)(=O)c2cn(C)cn2)[C@@H](C)CN([C@H](C)CO)C(=O)c2cc(N(C)C)ccc2O1	inactive
C[C@@H]1CN([C@H](C)CO)C(=O)c2cccc(NC(=O)Nc3ccccc3)c2O[C@H]1CN(C)Cc1ccc(C(=O)Nc2ccccc2N)cc1	inactive
CC(C)NC(=O)N(C)C[C@H]1Oc2cc(C#Cc3ccccn3)ccc2S(=O)(=O)N([C@H](C)CO)C[C@@H]1C	inactive
C[C@H](CO)N1C[C@H](C)[C@H](CN(C)C(=O)C2CCCCC2)Oc2cc(C#Cc3ccncc3)ccc2S1(=O)=O	active
C=CCOC(=O)[C@@H]1[C@@H]2C=C[C@@]3(O2)[C@@H]1C(=O)N(CCCCCCO)[C@H]3C(=O)N(CC=C)Cc1ccccc1	active
CC(=O)N(C[C@@H](O)CO)c1c(I)c(C(=O)NC[C@@H](O)CO)c(I)c(C(=O)NC[C@@H](O)CO)c1I	inactive
